Here are results for 13 compounds from PubChem BioAssay.

For experiment [1], the target named is Albumin (Bos taurus) (UniProt P02769). In words: compounds binding labelled BSA control protein – biochemical, small-molecule microarray, Alexa647 label, 635/667 nm fluorescence, artefact control for SMM control protein annotation, profiling panel (AID 1118).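 Note: score merges 667 nm emission intensity and signal-to-noise per printed compound spot.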 To be noted: BSA-A647 binding, fluorescence 635 nm, higher = more signal.
The nature of experiment [2]: probe aXIP binding to arrayed compounds – biochemical, NeuroSMM set, 635/667 nm fluorescence, primary screen (AID 1119).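 Note: probe is the protein aXip251-270 applied at 1 µg/mL to compound-printed slides; binding of probe to printed compounds measured as 667 nm fluorescence plus signal to noise.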 To be noted: small-molecule microarray, higher = more signal, called active from +8 up or from −8 down.
Experiment [3] is described as follows: probe aNOTCH3 binding on compound microarray – biochemical, small-molecule microarray, 635/667 nm fluorescence, primary screen (AID 1120).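 Note: probe is a biotin-tagged antibody raised against NOTCH3 rather than NOTCH3 protein; score merges spot fluorescence near 667 nm with spot signal to noise.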 To be noted: higher = more signal.
Experiment [4] can be described thus: probe aNOTCH2 binding on compound microarray – biochemical, small-molecule microarray, 635/667 nm fluorescence, primary screen (AID 1121).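 Note: score merges feature fluorescence read at 667 nm with its signal to noise.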 The conditions noted are these: higher = more signal.
Experiment [5] has as its target Carbonic anhydrase 2 (Homo sapiens) (UniProt P00918). In words: compounds binding carbonic anhydrase 2 – biochemical, small-molecule microarray, Alexa647-labelled CAII, profiling panel (AID 1122). To be noted: CAII-A647 binding fluorescence, higher = more signal.
Experiment [6] in a line: COS7 lysate on small-molecule microarray, probe aHis, 635 nm (AID 1123).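 Note: z-score combines 667nm fluorescence intensity with signal-to-noise per printed compound spot.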 To be noted: COS7 cell lysate, fluorescence, higher = more signal.
Experiment [7] is described as follows: probe aLAP1 signal on lysate-treated microarray – cell lysate, small-molecule microarray, COS7 lysate, primary screen (AID 1124).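 Note: lysate comes from COS7 cells expressing LAP1 and is applied at 0.3 µg/mL; score merges spot fluorescence near 667 nm with signal-to-noise over triplicate slides.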 To be noted: probe aLAP1, fluorescence, higher = more signal.
In experiment [8] the test system is Sam68 (KHDRBS1). In words: compounds binding KHDRBS1 protein – biochemical, small-molecule microarray, 635 nm fluorescence, primary screen (AID 1125).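 Note: score merges 667 nm channel intensity with signal to noise over triplicate slides.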 The conditions noted are these: higher = more signal.
Experiment [9] deals with Chordin-like protein 2 (CHRDL2). In words: compounds binding chordin-like 2 – biochemical, small-molecule microarray, 635 nm fluorescence, primary screen (AID 1126).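 Note: printed compound slides probed with Chrdl2 protein at 4 µg/mL for 1 h at 4 C; score merges 667 nm emission intensity with signal to noise over three replicate slides.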 The conditions noted are these: fluorescence 635 nm, higher = more signal.
For experiment [10], the target named is Concanavalin-A (Canavalia ensiformis) (UniProt P02866). Put plainly: compounds binding concanavalin A lectin – biochemical, small-molecule microarray, Alexa647 label, 635 nm, artefact control for SMM control protein annotation, primary screen (AID 1127).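 Note: z combines 667 nm emission intensity with signal-to-noise across three replicate slides.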 The conditions noted are these: ConA-A647 binding fluorescence, higher = more signal.

Active and inactive are the calls of the source.

Sequence of Albumin (Bos taurus) (P02769 whole entry, looked up): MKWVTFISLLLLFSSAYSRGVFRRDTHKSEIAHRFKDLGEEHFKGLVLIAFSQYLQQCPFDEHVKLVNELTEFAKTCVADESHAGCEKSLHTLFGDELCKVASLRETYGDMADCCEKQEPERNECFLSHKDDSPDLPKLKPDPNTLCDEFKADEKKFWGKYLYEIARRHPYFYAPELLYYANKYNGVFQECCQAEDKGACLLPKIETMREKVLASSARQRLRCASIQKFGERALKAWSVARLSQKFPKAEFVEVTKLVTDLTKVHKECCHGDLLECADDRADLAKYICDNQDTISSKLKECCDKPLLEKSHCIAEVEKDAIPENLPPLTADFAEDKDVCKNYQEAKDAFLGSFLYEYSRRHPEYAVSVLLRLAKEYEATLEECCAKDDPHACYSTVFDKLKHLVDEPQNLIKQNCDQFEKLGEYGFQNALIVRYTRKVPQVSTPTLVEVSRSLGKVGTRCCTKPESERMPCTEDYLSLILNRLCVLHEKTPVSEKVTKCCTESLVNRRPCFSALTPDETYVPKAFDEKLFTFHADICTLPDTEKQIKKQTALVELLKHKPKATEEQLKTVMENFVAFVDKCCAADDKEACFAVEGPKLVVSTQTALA
Sequence of Concanavalin-A (Canavalia ensiformis) (P02866 whole entry, looked up): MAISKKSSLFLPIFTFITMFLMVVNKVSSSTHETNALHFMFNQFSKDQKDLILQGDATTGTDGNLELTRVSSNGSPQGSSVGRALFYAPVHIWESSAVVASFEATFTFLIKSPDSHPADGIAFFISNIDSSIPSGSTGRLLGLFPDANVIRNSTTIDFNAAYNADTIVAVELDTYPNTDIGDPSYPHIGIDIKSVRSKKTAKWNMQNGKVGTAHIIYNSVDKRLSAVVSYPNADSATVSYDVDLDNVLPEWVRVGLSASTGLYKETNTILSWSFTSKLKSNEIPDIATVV

Regarding `O=C1O[C@@H](c2ccccc2)[C@@H](c2ccccc2)N2[C@@H](c3ccc(OCCO)cc3)[C@]3(C(=O)Nc4ccccc43)[C@@H](C(=O)O)[C@H]12`, the composite z-score is -0.0883 in [1]; 1.09 in [3]; 0.464 in [4]; 0.745 in experiment [5]; 1.03 in experiment [6]; 0.741 in [7]. The values for the composite z-score in [8], in [9] and in experiment [10] were 0.428, -0.12 and 0.539, respectively. Besides, in experiment [2], the composite Z-score is -0.24 (inactive).

As to `CC(C)C[C@@H]1NC(=O)[C@@H]2C[C@H](C(=O)NCCCCN(C)C)[C@H](c3cccc(OCCO)c3)N2C1=O`, the composite z-score is 0.434 in experiment [1]; -0.245 in experiment [3]; -0.132 in [4]; 0.466 in [5]; 1.63 in experiment [6]; 0.613 in experiment [7]. Moreover, the composite z-score came to 0.505 in experiment [8], 0.175 in [9] and 0.129 in [10]. For the same compound, the composite Z-score in [2] is 0.157 (inactive).

For the compound `CC(c1ccccc1)C(O)C1C=CC2C(=O)N(c3ccccc3)C(=O)C2N1Nc1ccc([N+](=O)[O-])cc1` (stereo not given), the composite z-score in experiment [1] is 0.903; in experiment [3], 0.158; in experiment [4] it was -0.0211; in experiment [5] it was 0.526; in experiment [6], 2.95; in experiment [7], 0.0001. For the same compound, the composite z-score was 1.05 in experiment [8], -0.661 in experiment [9] and 1.12 in [10]. For the same compound, in experiment [2], the composite Z-score is -0.122 (inactive).

For `COc1ccc(C(O)C2C=CC3C(=O)N(c4ccccc4)C(=O)C3N2Nc2ccc([N+](=O)[O-])cc2)cc1` (stereo not given), the composite z-score in experiment [1] amounted to 0.968; in [3], 0.84; in experiment [4] it was 0.495; in experiment [5], 0.637; in experiment [6], 2.86; in [7], 0.64. Moreover, the composite z-score was 1.31 in [8], -0.936 in [9] and 0.989 in experiment [10]. Also, in [2], the composite Z-score was 1.19 (inactive).

Regarding `COC1OC[C@]2(C)[C@H]3C4=C(CN2C(=O)OC(C)(C)C)[C@H](C)C(CO)C(CO)C4CC[C@@H]13` (stereo not given in full), the composite z-score is 1.1 in experiment [1]; 0.239 in [3]; 0.35 in experiment [4]; 0.805 in experiment [5]; 2.88 in experiment [6]; 0.875 in experiment [7]. Moreover, the composite z-score was 1.31 in [8], -0.675 in [9] and 1.17 in experiment [10]. Moreover, the composite Z-score in experiment [2] was 0.0112 (inactive).

Consider `COc1ccc(CCNC(=O)[C@@H]2c3ccccc3C(=O)N(Cc3cc(C(F)(F)F)cc(C(F)(F)F)c3)[C@H]2c2ccc(CO)cc2)cc1`, for which the composite z-score in [1] was -0.329; in experiment [3], -0.208; in [4], -0.149; in experiment [5], 0.681; in experiment [6], 0.84; in [7], 0.566. Further, the values for the composite z-score in experiment [8], in experiment [9] and in experiment [10] were 1.14, -0.571 and 0.425, respectively. In [2], the composite Z-score was -0.586 (inactive).

For the compound `C=C(COC)/C(=C/C[C@H](OC(=O)c1ccncc1)c1ccccc1OCCO)c1cnc2ccccc2c1`, the composite z-score in experiment [1] was 0.609; in experiment [3] it was 0.0964; in experiment [4] it was -0.102; in experiment [5], 0.881; in experiment [6] it was 2.07; in experiment [7], 0.118. The composite z-score was determined as 1.29 in [8], 0.951 in experiment [9] and 1.03 in experiment [10]. The composite Z-score in experiment [2] is 0.431 (inactive).

As for `Cc1ccc(S[C@]2(C(=O)NCC(F)(F)F)CC(=O)N(Cc3ccccc3)[C@@H]2c2ccc(CO)cc2I)cc1`, the composite z-score in [1] was 0.132; in experiment [3] it was -0.212; in experiment [4] it was -0.183; in [5], 0.679; in [6], 1.21; in experiment [7] it was 1.57. The composite z-score in experiment [8] was 0.0687; in experiment [9] it was -0.151; in [10], -0.203. For the same compound, the composite Z-score in [2] was 0.184 (inactive).

As to `Cc1cc(C)c(C(O)C2C=CC3C(=O)N(c4ccccc4)C(=O)C3N2Nc2ccc(C(C)C)cc2)c(C)c1` (stereo not given), the composite z-score in [1] turned out to be 0.585; in [3] it was 0.331; in experiment [4], 0.0557; in experiment [5], 0.712; in [6] it was 2.78; in experiment [7] it was 0.8. For the same compound, the composite z-score in [8] was 1.29; in experiment [9], -0.545; in [10] it was 1.18. For the same compound, the composite Z-score in [2] was 0.904 (inactive).

Consider `COC(=O)[C@@]1(Cc2ccccc2)[C@H]2c3cc(C(=O)N(C)C)n(CCN4CNCC4=O)c3C[C@H]2CN1C(=O)c1ccccc1`, for which the composite z-score in experiment [1] was 0.984; in [3], 0.571; in experiment [4], 0.37; in experiment [5] it was 0.826; in [6] it was -0.325; in [7] it was 1.26. The values for the composite z-score in experiment [8], in experiment [9] and in experiment [10] were -0.764, -1.16 and -1.42, respectively. In addition, the composite Z-score in [2] is 0.0052 (inactive).

Regarding `COC(=O)[C@@]1(Cc2ccc(F)cc2)[C@H]2c3cc(C(=O)N(C)C)n(CCc4ccc(O)c(OC)c4)c3C[C@H]2CN1C(=O)c1ccccc1`, the composite z-score in experiment [1] stood at 0.24; in [3], 0.842; in experiment [4], 1.02; in experiment [5], 0.25; in experiment [6], 0.694; in experiment [7], 0.311. Further, the composite z-score is 0.326 in [8], 0.497 in experiment [9] and -0.0415 in experiment [10]. Moreover, the composite Z-score in experiment [2] was -0.399 (inactive).

With `CCCCCCc1nc(C2CC2)cc2c1[Si](C(C)C)(C(C)C)OC2`, the composite z-score in [1] was -0.858; in experiment [3], -0.197; in experiment [4], -0.176; in [5] it was -0.513; in experiment [6], -0.535; in [7] it was -0.0031. The composite z-score in experiment [8] is -0.826; in [9] it was -0.463; in experiment [10] it was -0.334. The composite Z-score in experiment [2] was 0.289 (inactive).

Consider `CCOC(=O)C[C@H]1[C@H](OC(=O)Cc2ccc3c(c2)OCO3)[C@@H](NC(=O)CC(C)C)c2cc(OCCCO)ccc2N1C(=O)Cc1ccc(OC)cc1`, for which the composite z-score in experiment [1] is 0.779; in [3], -0.0328; in experiment [4], -0.0288; in experiment [5] it was 0.0138; in [6], 0.775; in experiment [7] it was 0.166. The composite z-score in experiment [8] is 0.282; in [9] it was -0.226; in [10], -0.622. Also, the composite Z-score in experiment [2] is -0.867 (inactive).
